# H9c2 protect = cardioprotection against H2O2-induced cell death, primary screen, uHTS, H9c2 cells, ATPLite luminescence; H9c2 cardiomyocytes, H2O2 injury protection, 2 h; protection from H2O2 cell death, % at 20 µM; 360,000 compounds, 0.63% hits; AID 588492, 2011;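 active means compounds giving at least 50% protection of heart cells from peroxide-induced death in the single-dose screen, raw or plate-pattern-corrected value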;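 further: 0% = DMSO wells with peroxide and 100% = DMSO wells without peroxide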
# ALR inh = inhibitors of human ALR sulfhydryl oxidase, primary screen, biochemical, H2O2 detection, HRP-luminol luminescence, single point | inhibition, % (no concentration beside the values) | purified ALR, DTT oxidation | AID 485317, 2010 | FAD-linked sulfhydryl oxidase ALR (Homo sapiens), P55789 | 290,000 compounds, 3.8% hits;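 active means mean replicate inhibition above about 79%, with every replicate also reaching it, limit read from the data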
# NTR1 ag = agonists of human NTR1, primary screen, imaging, U2OS cells, beta-arrestin-GFP, high content; 330,000 compounds, 0.17% hits; Neurotensin receptor type 1 (Homo sapiens), P30989; NTR1-U2OS beta-arrestin-GFP spot imaging, agonist mode; activation, % at 20 µM;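 active means activation at or above 40% of the spot to cytoplasm intensity ratio, with at least 20 cells analyzed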;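 further: 0% = DMSO without peptide and 100% = 100 nM NTR1 peptide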
# Target sequence (P30989 whole entry, looked up): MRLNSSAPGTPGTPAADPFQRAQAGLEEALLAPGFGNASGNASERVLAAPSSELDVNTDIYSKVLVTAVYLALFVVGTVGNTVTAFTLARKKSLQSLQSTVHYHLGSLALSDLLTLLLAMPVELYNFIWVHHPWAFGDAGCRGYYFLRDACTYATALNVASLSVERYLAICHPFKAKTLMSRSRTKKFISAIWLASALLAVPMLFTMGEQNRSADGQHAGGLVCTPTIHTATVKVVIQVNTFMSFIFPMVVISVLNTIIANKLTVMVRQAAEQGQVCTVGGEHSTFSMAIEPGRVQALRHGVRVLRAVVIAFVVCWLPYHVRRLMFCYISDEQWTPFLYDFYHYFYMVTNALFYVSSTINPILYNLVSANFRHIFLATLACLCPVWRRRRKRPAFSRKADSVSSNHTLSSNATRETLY
# SUMO HTRF inh = inhibitors of in vitro SUMOylation cascade, primary screen, biochemical, HTRF, uHTS; SUMO-conjugating enzyme UBC9 (Homo sapiens), P63279; HTRF SUMOylation assay, SAE1/SAE2 + UBC9; inhibition, % at 35 µM; 290,000 compounds, 0.36% hits; AID 2006, 2009; in the data active means inhibition above about 50%, passing the limit was not always enough
# Target sequence (P63279 whole entry, looked up): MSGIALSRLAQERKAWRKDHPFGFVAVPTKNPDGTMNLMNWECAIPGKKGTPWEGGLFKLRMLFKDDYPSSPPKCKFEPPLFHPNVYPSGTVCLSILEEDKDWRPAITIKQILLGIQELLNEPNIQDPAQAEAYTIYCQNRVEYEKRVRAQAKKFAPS
# * hit, by the source's call; · = no result given; ! = not active in a repeat. An excerpt weighted towards active compounds, which were near 3.9% of everything screened.
SMILES,H9c2 protect,ALR inh,NTR1 ag,SUMO HTRF inh
O=C1CC(N2CCC(n3c(=O)[nH]c4ccccc43)CC2)C(=O)N1c1ccc(F)cc1 (stereo unspecified),20.8,2.8,0.0,-13.2
CCN(CC)c1ccc(CN(C)CCc2ccc(OC)c(OC)c2)cc1,-5.9,99.2*,-0.1,-26.5
c1ccc(Nc2ccc(Nc3ccccc3)cc2)cc1,-6.3,98.4*,6.0,·
C[C@]12CC[C@@H]3c4ccc(O)c(O)c4CC[C@H]3[C@@H]1CC[C@@H]2O,121.2*,11.0,3.3,0.6
COc1ccccc1N1CCN(Cc2c(F)cccc2Cl)CC1,-2.9,31.2,-1.2,-5.3
O=c1[nH]c2ccccc2n1C1CCN(C(c2ccccc2OC(F)(F)F)c2nnnn2Cc2ccccc2)CC1 (stereo unspecified),-2.9,·,·,·
COCCCNC(=O)c1c(N)n(Cc2ccco2)c2nc3ccccc3nc12,14.7,10.2,0.2,38.6
CSc1ccc(CNC(C)C(O)c2ccccc2)cc1 (stereo unspecified),-0.8,-9.0,0.5,8.3
COP(=O)(OC)C(Nc1ccccc1)c1ccccc1 (stereo unspecified),7.2,95.8*,1.9,19.6
C[C@]12CCC3C(CC[C@@H]4[C@H]5O[C@H]5CC[C@]34C)C1CC[C@@H]2O (stereo partly specified),-2.9,·,·,·
Cc1ccccc1-n1c(O)c(/C=N/Nc2nc3c(c(=O)n(C)c(=O)n3C)n2C)c(=O)[nH]c1=S,8.5,-58.8,1.7,3.0
Oc1ccc(C[C@H]2NCCc3cc(O)c(O)cc32)cc1O,56.8*,99.4*,-1.8,28.5
CCN(CC)C(=O)c1ccc(NC(=O)c2ccc(-n3cncn3)c([N+](=O)[O-])c2)cc1,2.0,-8.5,-0.9,·
C/C(=N\Nc1ccccc1)c1c(O)[nH]c(=O)[nH]c1=O,-0.2,-8.0,1.9,12.9
COc1ccc(CN2CC=C(c3ccc(F)cc3)CC2)cc1Br,-5.1,-3.4,5.9,-16.0
OC(CNCc1ccccc1)c1ccc(Cl)cc1 (stereo unspecified),2.8,·,·,·
O=[N+]([O-])c1ccc(Nc2ccccc2)cc1,-9.3,24.5,-1.0,-0.6
O=[N+]([O-])c1ccc(N(CCO)CCO)c2c1no[n+]2[O-],-6.8,·,·,·
Cc1cccc(N2C(=O)NC(=O)/C(=C\C=C\c3ccco3)C2=O)c1,11.1,63.9,4.9,21.7
CCCC/C(=N\O)c1c[nH]c2ccccc12,-5.1,89.2*,1.1,7.7
COc1ccc(P2(=O)Nc3ccccc3N2)cc1,52.9*,-28.4,2.7,11.0
CCOP(=O)(OCC)C(O)c1ccc(N(C)C)cc1 (stereo unspecified),3.2,86.3*,-0.4,16.8
CC1=Nc2ccccc2/C1=C/c1c(O)[nH]c(=O)[nH]c1=O,0.2,0.2,-0.1,-10.3
Cc1sc2nc(COC(=O)Cc3ccccc3)[nH]c(=O)c2c1C,53.2*,-12.8,-0.5,0.9
COc1cc(/C=C2\C(=O)NC(=O)N(c3ccccc3)C2=O)c([N+](=O)[O-])cc1OC,3.7,·,·,40.3
SMILES,H9c2 protect,ALR inh,NTR1 ag,SUMO HTRF inh
Nc1ccc(S(=O)(=O)N2CCCCC2c2cccnc2)cc1 (stereo unspecified),5.3,90.1*,-1.0,24.8
COC(=O)C(O)(c1ccc(N=Cc2ccccc2O)c(C)c1)C(F)(F)F (stereo unspecified),12.9,-3.2,1.2,2.1
Cn1c(O)c(C=Nc2ccccc2-c2ccccc2)c(=O)n(C)c1=O,-0.1,·,0.5,30.8
O=[N+]([O-])c1ccc(Cl)c([N+](=O)[O-])c1,-43.1,5.2,20.2,·
CCCC(=O)Nc1ccc(N2CCN(CC)CC2)c(Cl)c1,-1.1,·,-1.0,17.9
O=C1NC(=O)N(Cc2ccco2)C(=O)/C1=C/C=C/c1ccco1,-2.9,32.2,5.0,72.9*
N#CC1=C(N)Oc2c(c(=O)oc3ccccc23)C1c1cccnc1 (stereo unspecified),23.7,23.1,1.3,-1.1
COc1cc(/C=C2\C(=O)NC(=O)N(c3ccccc3)C2=O)cc(OC)c1O,2.9,91.0*,3.9,-5.5
C=CCN1C(=O)c2ccccc2Sc2ccc(C(=O)N3CCC4(CC3)OCCO4)cc21,-3.8,3.7,-1.9,-4.6
O=C1NC(=O)C(=Cc2ccc(-c3ccc(S(=O)(=O)N4CCOCC4)cc3)o2)C(=O)N1,-0.6,92.1*,22.7,12.9
Cc1cc(OCC(=O)N2C[C@H]3C[C@@H](C2)c2cccc(=O)n2C3)c2c(C)cc(=O)oc2c1,3.2,-8.7,5.2,35.3
N#Cc1c(/N=C/c2c(O)n(Cc3ccco3)c(=O)[nH]c2=O)sc2c1CCCC2,-2.3,82.2*,-0.4,19.6
O=S(=O)(c1ccccc1)N1CCCCC1c1cccnc1 (stereo unspecified),-1.7,-7.6,0.1,-0.5
CN1CCN(c2ccc(Cl)cc2N)CC1,-2.7,10.2,0.2,12.3
CC1(O)CCN2C(=O)CCc3cccc1c32 (stereo unspecified),2.5,97.4*,-1.2,·
COCCCNC(=O)c1c(NC(=O)c2ccco2)n(Cc2ccccc2)c2nc3ccccc3nc12,-0.2,-34.9,1.3,98.4*
c1ccc(OCC2CO2)cc1 (stereo unspecified),-1.9,16.2,-1.2,·
O=[N+]([O-])c1cc(O)c(O)c([N+](=O)[O-])c1,3.7,91.7*,-1.2,·
COc1cccc(C2C([N+](=O)[O-])=C(N)Oc3c2c(=O)oc2ccccc32)c1 (stereo unspecified),-1.2,·,-2.3,25.9
CN1CCN(c2ccc([N+](=O)[O-])c3no[n+]([O-])c23)CC1,-1.9,-22.5,·,54.6*
COc1cc(OC)cc(-n2nc(C(=O)N3CCC4(CC3)OCCO4)c3ccccc3c2=O)c1,26.8,·,-0.4,21.9
O=C1NC(=O)N(c2ccccc2)C(=O)/C1=C/C=C/c1ccco1,18.4,97.2*,15.2,24.4
C=C(c1ccccc1)P(=O)(O)O,1.2,1.2,0.1,9.1
O=C1NC(=O)C(=Cc2ccc(N3CCOCC3)cc2)C(=O)N1,3.4,46.1,-1.0,1.5
CCCC/C(C)=C/[C@@H](NP(=O)(c1ccccc1)c1ccccc1)c1ccccc1,-0.1,-3.0,7.7,14.4
SMILES,H9c2 protect,ALR inh,NTR1 ag,SUMO HTRF inh
O/N=C/c1c[nH]c2ccccc12,3.3,·,0.7,-1.7
O=C(Cc1ccccc1)Oc1cccc(-n2cnnn2)c1,2.2,97.9*,-0.9,8.5
CN=C(SCc1ccccc1)c1c(O)n(C)c(=O)n(C)c1=O,0.0,97.6*,-1.2,5.5
CCCCn1nnnc1C(c1ccnc2ccccc12)N1CCC2(CC1)C(=O)NCN2c1ccccc1 (stereo unspecified),2.8,·,·,·
Cc1ccccc1NP(=O)(Oc1ccccc1F)Oc1ccccc1F,73.3*,-1.3,3.9,-13.8
Cc1cc(N2CCCCC2)ccc1C=C1C(=O)N(C)C(=S)N(C)C1=O,0.3,89.5*,-2.1,17.2
O=C(Cc1ccccc1)Oc1cccc(N2C(=O)CCC2=O)c1,6.7,-8.5,-0.7,-0.3

# Assay outcomes (PubChem)
